The source made the active and inactive calls.
Experiments:
[1] = anti-His antibody binders, primary screen, artefact control for SMM control protein annotation, biochemical, small-molecule microarray, 635 nm fluorescence (AID 1128); settings: anti-His Alexa647 antibody binding, higher = more signal;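 further: score merges feature fluorescence with signal-to-noise for each printed compound spot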
[2] = test system: Human papillomavirus type 1a E7 protein (residues 1-88); test: HPV1a E7 small-molecule binders, primary screen, biochemical, small-molecule microarray, residues 1-88, 635 nm (AID 1129); settings: small-molecule microarray binding, fluorescence 635 nm; higher = more signal
[3] = biological target: Focal adhesion kinase 1 (Homo sapiens) (UniProt Q05397); test: small-molecule microarray binders of FAK, primary screen, biochemical, 635/667 nm fluorescence, BSA, DTT (AID 1130); settings: PTK2 binding, 635 nm fluorescence, higher = more signal;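 further: composite of spot emission at 667 nm and signal to noise over triplicate slides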
[4] = test system: Fibrinogen (Alexa647-labelled); test: fibrinogen binders on compound microarrays, profiling panel, artefact control for SMM control-protein annotation, biochemical, small-molecule microarray, 635/667 nm fluorescence (AID 1131); settings: fibrinogen-A647 binding fluorescence, higher = more signal;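 further: z-score merges 667 nm fluorescence with per-spot signal-to-noise over triplicate slides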
[5] = biological target: Follistatin (Homo sapiens) (UniProt P19883); test: follistatin binders on small-molecule microarrays, primary screen, biochemical, small-molecule microarray, 635/667 nm fluorescence (AID 1132); settings: FST binding, 635 nm fluorescence, higher = more signal
[6] = biological target: Fibroblast growth factor 2 (Homo sapiens) (UniProt P09038); test: FGF2 binders on small-molecule microarrays, primary screen, biochemical, small-molecule microarray, 635/667 nm fluorescence (AID 1133); settings: small-molecule microarray binding, FGF2, fluorescence 635/667; higher = more signal
[7] = mitochondrial membrane potential change in A549 cells, profiling panel, cell-based, JC-1 fluorescence, basal, 24 h, 100 nL (AID 1138); settings: higher = more signal;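 further: A549 lung adenocarcinoma cells under basal conditions with no added stimulus; test concentration not given here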
Lefty1 = Lefty1 binders on small-molecule microarrays, primary screen, biochemical, small-molecule microarray, 635/667 nm fluorescence (AID 1139); settings: small-molecule microarray binding, fluorescence 635/667; higher = more signal
[8] = test system: wheat germ agglutinin (Triticum aestivum), Alexa647-labelled; test: wheat germ agglutinin binders on compound microarrays, profiling panel, artefact control for SMM control-protein annotation, biochemical, small-molecule microarray, 635/667 nm fluorescence (AID 1140); settings: WGA-A647 binding, 635 nm fluorescence, higher = more signal;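 further: score merges 667 nm feature emission with signal to noise over triplicate slides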
[9] = biological target: Luciferin 4-monooxygenase (Photinus pyralis) (UniProt P08659); test: firefly luciferase enzyme inhibitors, primary screen, biochemical, luminescence, purified enzyme, 2006 set (AID 1141); settings: SteadyGlo luminescence, 30 min, higher = more signal, called active from +8 up or from −8 down;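 further: cell-free assay with purified firefly luciferase at 100 ng per well in PBS; test concentration not given here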
Chain of Luciferin 4-monooxygenase (Photinus pyralis) (P08659 whole entry, looked up): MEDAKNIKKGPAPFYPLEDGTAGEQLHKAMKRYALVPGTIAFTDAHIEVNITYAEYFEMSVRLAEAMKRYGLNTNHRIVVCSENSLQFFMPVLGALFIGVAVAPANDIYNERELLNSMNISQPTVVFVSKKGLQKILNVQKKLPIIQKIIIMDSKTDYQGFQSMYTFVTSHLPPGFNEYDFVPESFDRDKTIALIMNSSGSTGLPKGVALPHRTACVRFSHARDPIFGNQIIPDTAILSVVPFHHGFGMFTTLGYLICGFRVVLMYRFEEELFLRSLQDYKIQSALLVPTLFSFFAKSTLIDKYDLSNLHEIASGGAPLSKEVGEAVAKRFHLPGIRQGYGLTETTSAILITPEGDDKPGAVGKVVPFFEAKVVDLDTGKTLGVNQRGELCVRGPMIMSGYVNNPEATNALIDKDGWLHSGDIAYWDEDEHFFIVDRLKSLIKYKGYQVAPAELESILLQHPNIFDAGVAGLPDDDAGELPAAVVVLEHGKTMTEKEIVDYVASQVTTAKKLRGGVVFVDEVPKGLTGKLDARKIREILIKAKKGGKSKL

Chain of Follistatin (Homo sapiens) (P19883 whole entry, looked up): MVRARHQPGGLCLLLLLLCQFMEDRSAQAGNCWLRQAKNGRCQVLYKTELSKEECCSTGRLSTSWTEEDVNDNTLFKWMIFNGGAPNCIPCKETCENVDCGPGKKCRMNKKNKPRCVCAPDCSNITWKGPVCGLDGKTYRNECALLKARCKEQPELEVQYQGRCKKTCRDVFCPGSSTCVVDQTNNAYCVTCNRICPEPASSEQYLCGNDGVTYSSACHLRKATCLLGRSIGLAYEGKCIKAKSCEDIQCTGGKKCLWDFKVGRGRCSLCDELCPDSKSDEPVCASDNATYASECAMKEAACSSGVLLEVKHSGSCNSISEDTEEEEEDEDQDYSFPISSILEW
Chain of Fibroblast growth factor 2 (Homo sapiens) (P09038 whole entry, looked up): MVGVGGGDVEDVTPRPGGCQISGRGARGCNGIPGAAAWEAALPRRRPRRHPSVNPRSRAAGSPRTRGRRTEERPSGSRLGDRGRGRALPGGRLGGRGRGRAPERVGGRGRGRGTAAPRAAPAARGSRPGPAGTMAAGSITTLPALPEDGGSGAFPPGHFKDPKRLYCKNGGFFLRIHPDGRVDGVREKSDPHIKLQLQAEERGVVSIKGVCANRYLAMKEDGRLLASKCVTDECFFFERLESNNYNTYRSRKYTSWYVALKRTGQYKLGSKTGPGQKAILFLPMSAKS
Chain of Focal adhesion kinase 1 (Homo sapiens) (Q05397 whole entry, looked up): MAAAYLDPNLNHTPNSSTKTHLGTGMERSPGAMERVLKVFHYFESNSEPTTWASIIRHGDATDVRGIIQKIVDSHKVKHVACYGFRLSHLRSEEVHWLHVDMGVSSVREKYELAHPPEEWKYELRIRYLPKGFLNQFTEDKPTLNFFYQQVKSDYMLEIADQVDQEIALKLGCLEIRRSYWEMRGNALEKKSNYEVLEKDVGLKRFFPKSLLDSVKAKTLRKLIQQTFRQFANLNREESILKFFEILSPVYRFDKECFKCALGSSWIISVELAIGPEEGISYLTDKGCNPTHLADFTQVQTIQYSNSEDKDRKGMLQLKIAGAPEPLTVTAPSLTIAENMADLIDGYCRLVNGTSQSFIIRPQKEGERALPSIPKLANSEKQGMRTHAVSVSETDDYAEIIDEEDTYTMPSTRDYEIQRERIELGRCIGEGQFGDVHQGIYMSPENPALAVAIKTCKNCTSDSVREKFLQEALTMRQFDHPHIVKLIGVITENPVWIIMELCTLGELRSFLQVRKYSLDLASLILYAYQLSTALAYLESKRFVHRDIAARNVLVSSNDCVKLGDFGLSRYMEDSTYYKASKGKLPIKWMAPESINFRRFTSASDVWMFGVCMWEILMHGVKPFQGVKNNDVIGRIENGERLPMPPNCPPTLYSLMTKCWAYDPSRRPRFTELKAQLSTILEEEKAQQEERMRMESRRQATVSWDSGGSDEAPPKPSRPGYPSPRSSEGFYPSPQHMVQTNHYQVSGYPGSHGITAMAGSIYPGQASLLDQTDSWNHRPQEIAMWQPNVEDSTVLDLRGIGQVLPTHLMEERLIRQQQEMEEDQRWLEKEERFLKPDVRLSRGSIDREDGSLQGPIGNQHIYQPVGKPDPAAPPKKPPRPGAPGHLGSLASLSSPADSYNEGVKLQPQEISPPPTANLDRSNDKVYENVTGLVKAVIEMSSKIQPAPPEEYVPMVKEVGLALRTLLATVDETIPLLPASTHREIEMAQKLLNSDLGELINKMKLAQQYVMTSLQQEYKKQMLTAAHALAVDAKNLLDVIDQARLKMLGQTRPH

## COc1cc(CO)cc(I)c1O[C@H]1C=C(C(=O)NCCO)C[C@@H](NCC2CCCCC2)[C@@H]1O
[1]
  composite z-score: 0.72
[2]
  composite z-score: 0.283
[3]
  composite z-score: 0.211
[4]
  composite z-score: 0.0646
[5]
  composite z-score: 0.521
[6]
  composite z-score: 0.566
[7]
  z-score: -0.0493
Lefty1
  composite z-score: 0.302
[8]
  composite z-score: 0.672
[9]
  z-score: 0.734 (inactive)

## CN1C(=O)C2C=CC(C(O)c3ccc(I)cc3)N(Nc3ccccc3)C2C1=O (stereo not given)
[1]
  composite z-score: 0.276
[2]
  composite z-score: 1.22
[3]
  composite z-score: -0.161
[4]
  composite z-score: 1.02
[5]
  composite z-score: 1.19
[6]
  composite z-score: 0.979
[7]
  z-score: 0.255
Lefty1
  composite z-score: 0.465
[8]
  composite z-score: 0.86
[9]
  z-score: -0.431 (inactive)

## NC(=O)[C@H]1[C@@H]2C(=O)O[C@@H](c3ccccc3)[C@@H](c3ccccc3)N2[C@@H](c2ccc(O)cc2)[C@]12C(=O)Nc1ccccc12
[1]
  composite z-score: 0.53
[2]
  composite z-score: -0.189
[3]
  composite z-score: -0.91
[4]
  composite z-score: -1.61
[5]
  composite z-score: -0.441
[6]
  composite z-score: -0.943
[7]
  z-score: -0.186
Lefty1
  composite z-score: -0.502
[8]
  composite z-score: -1.03
[9]
  z-score: -0.794 (inactive)

## COCCCNC(=O)[C@@]1(c2ccc([N+](=O)[O-])cc2)CC(=O)N(CC23CC4CC(CC(C4)C2)C3)[C@@H]1c1ccc(CO)cc1I
[1]
  composite z-score: 1.77
[2]
  composite z-score: 0.892
[3]
  composite z-score: 0.0865
[4]
  composite z-score: 0.705
[5]
  composite z-score: 1.16
[6]
  composite z-score: 0.614
[7]
  z-score: -0.189
Lefty1
  composite z-score: -0.122
[8]
  composite z-score: 0.47
[9]
  z-score: 0.482 (inactive)

## C=C(/C(=C/C[C@@H](OC(C)=O)c1ccc(CO)o1)c1cc(C(=O)OC)ccc1OC)C(C)C
[1]
  composite z-score: 1.54
[2]
  composite z-score: 0.659
[3]
  composite z-score: 0.571
[4]
  composite z-score: 0.0384
[5]
  composite z-score: 0.913
[6]
  composite z-score: 0.682
[7]
  z-score: -0.237
Lefty1
  composite z-score: 0.564
[8]
  composite z-score: 0.427
[9]
  z-score: -3.52 (inactive)

## CC(C)CNC(=O)[C@@]1(C)c2ccccc2C(=O)N(Cc2cc(C(F)(F)F)cc(C(F)(F)F)c2)[C@H]1c1ccc(CO)cc1
[1]
  composite z-score: -0.738
[2]
  composite z-score: -0.391
[3]
  composite z-score: -0.342
[4]
  composite z-score: -1.03
[5]
  composite z-score: -0.117
[6]
  composite z-score: 0.0193
[7]
  z-score: 0.843
Lefty1
  composite z-score: 0.0325
[8]
  composite z-score: -0.356
[9]
  z-score: -0.0582 (inactive)

## CCCNC(=O)[C@@]1(Sc2ccc(C)cc2)CC(=O)N(C2CCCCC2)[C@@H]1c1ccc(CO)cc1I
[1]
  composite z-score: 1.53
[2]
  composite z-score: 1.2
[3]
  composite z-score: 0.996
[4]
  composite z-score: 0.146
[5]
  composite z-score: -0.182
[6]
  composite z-score: 0.128
[7]
  z-score: 1.04
Lefty1
  composite z-score: -0.351
[8]
  composite z-score: 0.73
[9]
  z-score: -0.0779 (inactive)

## C=CC1c2cc(O)c(OC)cc2CCN1Cc1ccc([N+](=O)[O-])o1 (stereo not given)
[1]
  composite z-score: 3
[2]
  composite z-score: -0.354
[3]
  composite z-score: -0.426
[4]
  composite z-score: 0.66
[5]
  composite z-score: 0.138
[6]
  composite z-score: -0.0471
[7]
  z-score: 1.3
Lefty1
  composite z-score: -0.807
[8]
  composite z-score: 1.39
[9]
  z-score: -1.6 (inactive)

## [N-]=[N+]=Nc1ccccc1C[C@]1(C(=O)O)N=C(c2ccc(OCCCO)cc2)O[C@H]1c1ccccc1
[1]
  composite z-score: 0.133
[2]
  composite z-score: 0.612
[3]
  composite z-score: -0.0641
[4]
  composite z-score: 0.282
[5]
  composite z-score: 0.968
[6]
  composite z-score: -0.619
[7]
  z-score: 0.12
Lefty1
  composite z-score: -0.605
[8]
  composite z-score: 0.801
[9]
  z-score: -3.91 (inactive)

## O=C1O[C@H](c2ccccc2)[C@H](c2ccccc2)N2[C@H]1[C@@H](C(=O)Nc1nc3ccccc3s1)[C@]1(C(=O)Nc3ccc(C#CC4=CCCCC4)cc31)[C@H]2c1ccc(O)cc1
[1]
  composite z-score: 0.41
[2]
  composite z-score: 1.18
[3]
  composite z-score: -0.145
[4]
  composite z-score: 0.921
[5]
  composite z-score: 1.12
[6]
  composite z-score: 0.355
[7]
  z-score: -1.83
Lefty1
  composite z-score: 0.844
[8]
  composite z-score: 0.191
[9]
  z-score: 0.128 (inactive)

## [N-]=[N+]=NCc1ccccc1C[C@@]1(C(=O)N2CCCCC2)N=C(c2ccc(OCCCO)cc2)O[C@@H]1c1ccccc1CN=[N+]=[N-]
[1]
  composite z-score: -0.174
[2]
  composite z-score: 1.18
[3]
  composite z-score: 0.457
[4]
  composite z-score: 1.02
[5]
  composite z-score: 0.913
[6]
  composite z-score: 0.74
[7]
  z-score: 0.342
Lefty1
  composite z-score: -0.611
[8]
  composite z-score: 1.28
[9]
  z-score: -0.57 (inactive)

## COCCOC(=O)N1C(=O)[C@@]2(c3ccccc31)[C@H](c1ccccc1OCCO)N1[C@H](c3ccccc3)[C@H](c3ccccc3)OC(=O)[C@H]1[C@@H]2C(N)=O
[1]
  composite z-score: 1.93
[2]
  composite z-score: 1.18
[3]
  composite z-score: 0.502
[4]
  composite z-score: 0.955
[5]
  composite z-score: 1.4
[6]
  composite z-score: 1.57
[7]
  z-score: -0.206
Lefty1
  composite z-score: 1.01
[8]
  composite z-score: 0.64
[9]
  z-score: 0.0559 (inactive)

## CCCCNC(=O)c1ccc(C#C[Si](C(C)C)(C(C)C)C(C)C)c(OC(C)=O)c1
[1]
  composite z-score: 0.823
[2]
  composite z-score: 1.13
[3]
  composite z-score: 0.124
[4]
  composite z-score: 0.598
[5]
  composite z-score: 1.15
[6]
  composite z-score: 0.883
[7]
  z-score: -2.05
Lefty1
  composite z-score: 1.01
[8]
  composite z-score: 1.08
[9]
  z-score: 0.683 (inactive)
